The target in assay [1] is Androgen receptor (Homo sapiens) (UniProt P10275). In words: qHTS assay to identify small molecule agonists of the androgen receptor (AR) signaling pathway in the presence of an antagonist (AID 1259381). Note: nearly all actives have a fitted effect of over 15% in size. In a few lines: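 MDA-kb2 human breast carcinoma cells carrying an MMTV-luciferase reporter (AR- and GR-responsive) were treated with compounds at 15 concentrations plus 3.0uM final nilutamide for 16hr at 37C without CO2; luminescence was read after ONE-Glo addition.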
Androgen receptor (Homo sapiens), sequence (P10275 whole entry, looked up): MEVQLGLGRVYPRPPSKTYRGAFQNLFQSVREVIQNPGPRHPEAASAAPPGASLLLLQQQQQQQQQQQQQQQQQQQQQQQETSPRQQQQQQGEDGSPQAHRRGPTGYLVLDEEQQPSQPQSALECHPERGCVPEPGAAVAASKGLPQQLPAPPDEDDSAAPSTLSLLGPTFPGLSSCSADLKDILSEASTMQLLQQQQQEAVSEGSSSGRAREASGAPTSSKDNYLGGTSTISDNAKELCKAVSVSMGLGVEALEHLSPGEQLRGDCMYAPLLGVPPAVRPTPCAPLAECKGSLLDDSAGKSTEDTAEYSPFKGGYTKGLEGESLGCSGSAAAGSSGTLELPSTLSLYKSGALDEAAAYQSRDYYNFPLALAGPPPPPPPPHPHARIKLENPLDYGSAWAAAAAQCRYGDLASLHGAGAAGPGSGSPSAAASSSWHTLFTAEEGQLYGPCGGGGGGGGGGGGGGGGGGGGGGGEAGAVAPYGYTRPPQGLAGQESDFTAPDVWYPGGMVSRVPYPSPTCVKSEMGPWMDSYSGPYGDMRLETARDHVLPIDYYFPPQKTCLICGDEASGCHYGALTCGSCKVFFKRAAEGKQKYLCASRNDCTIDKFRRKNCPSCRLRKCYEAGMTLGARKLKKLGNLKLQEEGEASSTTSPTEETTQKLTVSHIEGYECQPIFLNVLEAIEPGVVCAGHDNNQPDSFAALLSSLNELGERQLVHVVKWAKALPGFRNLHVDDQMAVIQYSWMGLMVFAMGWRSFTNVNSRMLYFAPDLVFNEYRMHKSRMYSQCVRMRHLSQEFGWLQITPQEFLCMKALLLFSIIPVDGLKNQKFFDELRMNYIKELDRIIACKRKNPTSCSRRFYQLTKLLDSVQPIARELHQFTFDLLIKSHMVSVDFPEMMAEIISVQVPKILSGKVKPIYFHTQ
(In qHTS, concentration-response curves come from the screen itself.)

The nature of assay [2]: qHTS assay to identify small molecule agonists or antagonists of the thyroid stimulating hormone receptor (TSHR) signaling pathway - wild type cell line counter screen (AID 1259384). The gist of the method:
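Wild-type HEK293 cells were plated 18 h at 37 C/5% CO2, pin-dosed with compound plus Ro20-1724 medium, held 30 min at room temperature, then given cAMP-d2 and anti-cAMP-cryptate; fluorescence was read after 1 h. Fifteen concentrations, triplicate.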

The target in assay [3] is Thyrotropin receptor (Homo sapiens) (UniProt P16473). Nature of the assay: qHTS assay to identify small molecule antagonists of the thyroid stimulating hormone receptor (TSHR) signaling pathway (AID 1259385). Note: nearly all actives have a fitted effect of over 20% in size. In a few lines: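 TSHR-HEK293 cells were plated and held 18 h at 37C/5% CO2, then given compound plus Ro20-1724 and stimulated with TSH at 1.5 ng/mL final. After 30 min at room temperature, cAMP was detected with cAMP-d2/anti-cAMP-cryptate (1 h) by fluorescence.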
Thyrotropin receptor (Homo sapiens), sequence (P16473 whole entry, looked up): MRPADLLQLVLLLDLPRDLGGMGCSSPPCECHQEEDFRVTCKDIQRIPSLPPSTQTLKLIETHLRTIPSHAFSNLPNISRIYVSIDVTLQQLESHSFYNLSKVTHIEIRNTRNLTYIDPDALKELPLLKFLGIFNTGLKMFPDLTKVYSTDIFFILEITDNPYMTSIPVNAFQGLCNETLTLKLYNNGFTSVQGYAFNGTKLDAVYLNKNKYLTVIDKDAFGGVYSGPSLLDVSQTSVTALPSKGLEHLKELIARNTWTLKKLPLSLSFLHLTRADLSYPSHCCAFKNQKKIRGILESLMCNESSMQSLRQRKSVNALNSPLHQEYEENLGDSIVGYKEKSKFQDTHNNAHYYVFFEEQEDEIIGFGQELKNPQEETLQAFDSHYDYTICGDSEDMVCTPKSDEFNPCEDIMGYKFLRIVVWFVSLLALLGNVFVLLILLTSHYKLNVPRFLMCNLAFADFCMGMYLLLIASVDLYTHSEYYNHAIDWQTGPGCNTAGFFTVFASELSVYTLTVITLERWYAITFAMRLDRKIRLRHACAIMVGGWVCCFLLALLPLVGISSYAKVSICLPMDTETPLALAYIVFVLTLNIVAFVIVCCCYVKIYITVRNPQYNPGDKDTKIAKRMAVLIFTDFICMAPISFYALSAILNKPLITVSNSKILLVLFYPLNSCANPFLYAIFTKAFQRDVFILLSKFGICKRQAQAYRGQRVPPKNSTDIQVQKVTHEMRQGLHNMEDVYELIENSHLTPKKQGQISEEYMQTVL

The nature of assay [4]: qHTS assay to identify small molecule agonists of the estrogen receptor alpha (ER-alpha) signaling pathway in the presence of an antagonist - cell viability counter screen (AID 1259386; active = well fitted curve in the direction sought with a large enough effect in the repeat runs; an effect the other way counts as inactive or inconclusive;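 note: series mostly up to about 92 µM; cells exposed to compounds for 22 h at 37 °C before the viability read; nearly all actives have a fitted effect of over 30% in size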). The gist of the method: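 VM7Luc4E2 cells (endogenous full-length ER-alpha, 4×ERE-luciferase) were held 5 days in phenol red-free medium with 10% charcoal-stripped FBS, plated, then given 10.0nM ICI-182,780 and compounds at 15 concentrations for 22hr at 37C; viability read by CellTiter-Fluor fluorescence.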

The target of assay [5] is Progesterone receptor (Homo sapiens) (UniProt P06401). In words: qHTS assay to identify small molecule agonists of the progesterone receptor (PR) signaling pathway (AID 1346784). Note: nearly all actives have a fitted effect of over 30% in size. Note: potency is the fitted concentration of half-maximal effect. In a few lines:
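Agonist qHTS: compounds pinned onto 3,000 PR-UAS-bla HEK 293T cells per well in charcoal-stripped serum medium, 16hr at 37C, then beta-lactamase activity measured by LiveBLAzer FRET fluorescence after 2 hours at room temperature.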

The target is the same in assay [6]. Nature of the assay: qHTS assay to identify small molecule antagonists of the progesterone receptor (PR) signaling pathway (AID 1346795; active = well fitted inhibition curve with a large enough effect in the signal ratio in the repeat runs, not every such curve was filed as active; the % refers to the signal ratio). In a few lines:
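Antagonist mode with agonist R5020 at 1 nM final and 16 hr incubation at 37C. Reporter was beta-lactamase driven by UAS in HEK293T (PR-UAS-bla), 2% charcoal-stripped serum; signal from LiveBLAzer FRET substrate, 2 hr at room temperature.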

A short description of assay [7]: qHTS assay to identify small molecule antagonists of the progesterone receptor (PR) signaling pathway - cell viability counter screen (AID 1346798; active = well fitted curve in the direction sought with a large enough effect in the repeat runs; an effect the other way counts as inactive or inconclusive; note: series mostly up to about 92 µM; nearly all actives have a fitted effect of over 50% in size). In a few lines: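 Cytotoxicity read as CellTiter-Glo luminescence (30 min, room temperature) in the same wells as the beta-lactamase readout. HEK293T PR-UAS-bla cells in charcoal-stripped 2% FBS received compound and R5020, then 16 h at 37C, 5% CO2.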

Assay [8] is described as follows: qHTS assay to identify small molecule agonists of the progesterone receptor (PR) signaling pathway - cell viability counter screen (AID 1346799). Note: nearly all actives have a fitted effect of over 45% in size. In a few lines:
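Cytotoxicity measured by CellTiter-Glo luminescence (30 min, RT) in the same wells as the PR beta-lactamase agonist read. Those HEK293T cells had 16 h compound treatment at 37 C in 2% charcoal-stripped FBS medium.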

Assay [9] can be described thus: qHTS assay to identify small molecule antagonists of the estrogen receptor beta (ER-beta) signaling pathway - cell viability counter screen (AID 1259382; active = well fitted curve in the direction sought with a large enough effect in the repeat runs; an effect the other way counts as inactive or inconclusive;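 note: HEK293T cells carrying ER-beta-UAS-bla reporter stimulated with estradiol; series mostly up to about 92 µM; nearly all actives have a fitted effect of over 55% in size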). In a few lines: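 ER-beta-UAS-bla HEK293T cells (2,000/well, 2% charcoal-stripped FBS) were pre-incubated 6 hr at 37C, then given compound plus 1nM final 17-beta-estradiol for 16 hr. Viability was read in the same wells by CellTiter-Glo luminescence after 30 min at room temperature.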

Assay [10] addresses Estrogen receptor (Homo sapiens) (UniProt P03372). In words: qHTS assay to identify small molecule agonists of the estrogen receptor alpha (ER-alpha) signaling pathway in the presence of an antagonist (AID 1259383). Note: top concentration of the series differs between compounds; nearly all actives have a fitted effect of over 15% in size. In a few lines:
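VM7Luc4E2 cells (endogenous full-length ER-alpha, 4×ERE-luciferase) were precultured 5 days in phenol red-free medium with 10% charcoal-stripped FBS, given 10.0nM ICI-182,780 (final), then treated with compounds at 15 concentrations for 22hr at 37C; luminescence read with ONE-Glo.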

Unmarked numbers belong to inactive results. Inconclusive results are not listed. Activity calls are given as the source filed them. Unless noted, calls come from the whole dose curve.

Progesterone receptor (Homo sapiens), sequence (P06401 whole entry, looked up): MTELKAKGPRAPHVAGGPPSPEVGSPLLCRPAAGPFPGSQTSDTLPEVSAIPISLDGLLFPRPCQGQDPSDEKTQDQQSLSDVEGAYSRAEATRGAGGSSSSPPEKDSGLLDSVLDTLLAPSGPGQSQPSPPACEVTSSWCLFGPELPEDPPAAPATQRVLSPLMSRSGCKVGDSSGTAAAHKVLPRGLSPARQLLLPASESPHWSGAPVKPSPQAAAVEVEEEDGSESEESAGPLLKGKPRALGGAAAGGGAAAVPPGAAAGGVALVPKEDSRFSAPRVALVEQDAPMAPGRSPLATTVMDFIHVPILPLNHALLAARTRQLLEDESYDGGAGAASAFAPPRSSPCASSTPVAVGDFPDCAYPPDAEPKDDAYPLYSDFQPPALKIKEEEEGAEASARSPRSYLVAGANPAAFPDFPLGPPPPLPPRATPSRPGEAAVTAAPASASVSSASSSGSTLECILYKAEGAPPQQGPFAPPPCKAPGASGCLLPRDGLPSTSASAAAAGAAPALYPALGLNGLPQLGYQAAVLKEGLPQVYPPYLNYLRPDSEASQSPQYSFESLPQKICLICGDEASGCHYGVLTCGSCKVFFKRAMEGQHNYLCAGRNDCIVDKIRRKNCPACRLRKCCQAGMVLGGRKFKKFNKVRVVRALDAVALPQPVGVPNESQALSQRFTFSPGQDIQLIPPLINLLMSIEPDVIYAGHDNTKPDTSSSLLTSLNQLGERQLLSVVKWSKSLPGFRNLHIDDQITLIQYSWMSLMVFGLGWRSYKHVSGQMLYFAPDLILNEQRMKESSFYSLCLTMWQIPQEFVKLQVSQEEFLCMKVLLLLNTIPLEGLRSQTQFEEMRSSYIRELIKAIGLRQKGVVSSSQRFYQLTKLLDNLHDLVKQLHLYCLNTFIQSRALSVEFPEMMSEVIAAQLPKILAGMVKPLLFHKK
Estrogen receptor (Homo sapiens), sequence (P03372 whole entry, looked up): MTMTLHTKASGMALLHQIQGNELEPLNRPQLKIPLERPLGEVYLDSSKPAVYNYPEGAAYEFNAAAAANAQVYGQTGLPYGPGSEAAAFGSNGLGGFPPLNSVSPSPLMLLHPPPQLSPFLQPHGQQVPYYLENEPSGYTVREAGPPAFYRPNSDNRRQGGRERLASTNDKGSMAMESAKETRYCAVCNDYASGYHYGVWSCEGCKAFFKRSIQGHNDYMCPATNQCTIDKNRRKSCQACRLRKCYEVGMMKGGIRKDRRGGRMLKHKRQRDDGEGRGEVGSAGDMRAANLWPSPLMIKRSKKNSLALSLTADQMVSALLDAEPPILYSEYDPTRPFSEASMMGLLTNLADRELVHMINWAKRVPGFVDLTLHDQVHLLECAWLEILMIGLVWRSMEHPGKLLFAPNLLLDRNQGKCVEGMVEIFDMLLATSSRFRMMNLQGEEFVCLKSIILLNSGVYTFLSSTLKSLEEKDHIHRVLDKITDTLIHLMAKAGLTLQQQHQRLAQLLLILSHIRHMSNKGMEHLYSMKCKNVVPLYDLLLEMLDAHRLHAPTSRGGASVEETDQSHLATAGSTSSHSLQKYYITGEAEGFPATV

For the compound `CC(C)COC(=O)COc1ccc(Cl)cc1Cl`, the result in [1], in assay [2] and in [3] was inactive. Also, the Potency result in assay [4], in [5], in assay [6], in assay [7] and in assay [8] was “inactive” throughout.
For `CCCCCCCCCCCCC`, the result in assay [9], in [10], in [2] and in assay [3] was inactive. Besides, the Potency result in assay [4], in assay [5], in assay [6], in assay [7] and in assay [8] was “inactive” throughout.
For `O=C(CN1CCN(Cc2ccc3c(c2)OCO3)CC1)N1c2ccccc2Sc2ccccc21`, the outcome in assay [1], in assay [2] and in [3] was inactive. Besides, the Potency result in assay [4], in [5], in assay [6], in [7] and in assay [8] was “inactive” throughout.
In the case of `Nc1ccc(C(=O)OCC(O)CO)cc1` (configuration not stated), the compound was called inactive in assay [9], in [10], in assay [2] and in assay [3]. Also, the Potency entry in assay [4], in [5], in [6] and in [7] was “inactive” throughout.
For `CCCCC[Si](OCC)(OCC)OCC`, the outcome in assay [1], in assay [2] and in [3] was inactive. The Potency result in assay [4], in assay [5] and in [6] was “inactive” throughout.
With `CCCCCCCCCCCCOC(C)=O`, the compound was called inactive in assay [9], in assay [10], in assay [2] and in assay [3]. Besides, the Potency entry in [4], in [5], in assay [6], in assay [7] and in [8] was “inactive” each time.
Turning to `Cc1nc2ccccc2c(=O)o1`, the compound was called inactive in assay [9], in assay [10], in assay [2] and in [3]. Besides, the Potency result in assay [4], in assay [5], in assay [6], in [7] and in assay [8] was “inactive” throughout.
Consider `Cc1cccc(C(=O)O)c1[N+](=O)[O-]`, for which the compound was called inactive in assay [9], in assay [10], in [2] and in assay [3]. Moreover, the Potency entry in assay [4], in assay [5], in assay [6] and in assay [7] was “inactive” in each case.
`CCOC(=O)CC#N`: the compound was classed as inactive in assay [9], in [10], in [2] and in [3]. The Potency result in assay [4], in assay [5], in [6], in assay [7] and in assay [8] was “inactive” each time.
For `CCOC(=O)CCCCCCCCC(=O)OCC`, the outcome in [9], in [10], in [2] and in assay [3] was inactive. In addition, the Potency result in assay [4], in assay [5], in assay [6], in assay [7] and in assay [8] was “inactive” each time.
Turning to `CCCCCCCCC(=O)OCC`, the call in assay [9], in [10], in assay [2] and in [3] was inactive. The Potency result in [4], in [5], in assay [6], in [7] and in [8] was “inactive” each time.
With `Cc1cc(C)cc([N+](=O)[O-])c1`, the compound was called inactive in assay [9], in [10], in assay [2] and in [3]. For the same compound, the Potency result in assay [4], in assay [5], in assay [6] and in [7] was “inactive” each time.
Take `COC(=O)CCC(=O)O`: the compound was classed as inactive in assay [9], in assay [10], in assay [2] and in [3]. In addition, the Potency result in assay [4], in assay [5], in assay [6], in [7] and in assay [8] was “inactive” throughout.
Regarding `C=CCOc1c(Br)cc(C(C)(C)c2cc(Br)c(OCC=C)c(Br)c2)cc1Br`, the outcome in assay [9], in assay [10], in assay [2] and in assay [3] was inactive. Moreover, the Potency entry in assay [4], in assay [5] and in [6] was “inactive” each time.
Turning to `C[N+](C)(C)CC(O)CCl` (configuration not stated), the outcome in assay [9], in assay [10], in assay [2] and in assay [3] was inactive. In addition, the Potency result in assay [4], in assay [5], in [6] and in assay [7] was “inactive” each time.
`CO[Si](CCCS)(OC)OC`: the call in assay [9], in assay [10], in assay [2] and in [3] was inactive. Also, the Potency result in assay [4], in assay [5], in assay [6] and in assay [7] was “inactive” each time.
On to `CC(=O)c1ccc2c(c1)CCCC2`, for which the compound was called inactive in assay [9], in [10], in [2] and in [3]. Also, the Potency result in assay [4], in [5], in assay [6] and in assay [7] was “inactive” each time.
Turning to `CC(C)CCCCCCOC(=O)C1CCCCC1C(=O)OCCCCCCC(C)C` (configuration not stated), the outcome in [9], in assay [10], in assay [2] and in [3] was inactive. For the same compound, the Potency result in assay [4], in [5], in [6] and in assay [7] was “inactive” in each case.
For `CC(C)CCCC(C)CC=O` (configuration not stated), the call in assay [9], in assay [10], in [2] and in assay [3] was inactive. The Potency entry in assay [4], in assay [5], in assay [6], in assay [7] and in assay [8] was “inactive” in each case.
Consider `CC(C)COC(=O)/C=C/c1ccccc1`, for which the call in assay [9], in assay [10], in assay [2] and in assay [3] was inactive. Also, the Potency result in [4], in assay [5], in [6], in assay [7] and in [8] was “inactive” throughout.
For the compound `CCCOC(=O)CCCCC(=O)OCCC`, the result in assay [9], in [10], in assay [2] and in [3] was inactive. For the same compound, the Potency entry in assay [4], in assay [5], in assay [6], in assay [7] and in assay [8] was “inactive” in each case.
As for `CCCCCC1Nc2cc(C(F)(F)F)c(S(N)(=O)=O)cc2S(=O)(=O)N1` (configuration not stated), the result in assay [9], in assay [10], in assay [2] and in assay [3] was inactive. Further, the Potency entry in assay [4], in assay [5], in assay [6] and in assay [7] was “inactive” in each case.
Turning to `CC(C)CCC(=O)CCC(C)C`, the result in assay [9], in [10], in assay [2] and in assay [3] was inactive. The Potency result in assay [4], in [5], in assay [6], in assay [7] and in assay [8] was “inactive” in each case.
Turning to `CN=C(NC#N)NCCSCc1csc(N=C(N)N)n1`, the compound was classed as inactive in assay [9], in [10], in assay [2] and in assay [3]. For the same compound, the Potency result in assay [4] and in [5] was “inactive” in each case.
Regarding `NC(=O)NNC(N)=O`, the call in [9], in assay [10], in [2] and in [3] was inactive. The Potency result in assay [4], in [5], in assay [6], in assay [7] and in assay [8] was “inactive” throughout.
On to `CCOC(=O)C(C)(C)C`, for which the compound was called inactive in [9], in assay [10], in assay [2] and in [3]. For the same compound, the Potency result in assay [4], in assay [6], in assay [7] and in assay [8] was “inactive” throughout. Moreover, the Potency in assay [5] was 12.3 µM (active).
Regarding `CCC(O)C(C)(C)C` (configuration not stated), the compound was called inactive in assay [9], in assay [10], in assay [2] and in assay [3]. Further, the Potency result in assay [4], in [5], in assay [6], in assay [7] and in assay [8] was “inactive” in each case.
For the compound `NC(=O)NC(=O)Cc1ccccc1`, the result in assay [9], in assay [10], in assay [2] and in [3] was inactive. In addition, the Potency entry in assay [4], in assay [5], in assay [6], in assay [7] and in assay [8] was “inactive” throughout.
As for `C=CCOCC(CO)(COCC=C)COCC=C`, the result in assay [9], in assay [10], in [2] and in assay [3] was inactive. Also, the Potency result in assay [4], in [5], in assay [6] and in [8] was “inactive” each time.
As to `CCC(C)N` (configuration not stated), the call in assay [9] and in assay [10] was inactive. Also, the Potency entry in assay [4], in assay [5], in assay [6] and in assay [7] was “inactive” each time.
For `CCCCOC(=O)[C@@H](C)Oc1ccc(Oc2ccc(C(F)(F)F)cn2)cc1`, the compound was classed as inactive in assay [9], in assay [10] and in assay [2]. For the same compound, the Potency entry in assay [4], in assay [5], in [6], in [7] and in [8] was “inactive” in each case.
As to `CNC(=O)C(c1ccccc1)c1ccccc1`, the outcome in assay [9], in assay [10], in assay [2] and in [3] was inactive. The Potency result in [4], in assay [5] and in assay [8] was “inactive” in each case.
On to `CC(=O)N(CC(O)CO)c1c(I)c(C(=O)NCC(O)CO)c(I)c(C(=O)NCC(O)CO)c1I` (configuration not stated), for which the compound was classed as inactive in assay [9] and in assay [10]. Moreover, the Potency entry in assay [4], in [5] and in assay [6] was “inactive” each time.
For `CCCCC(CC)COC(=O)c1ccccc1` (configuration not stated), the outcome in [9], in [10], in assay [2] and in [3] was inactive. Besides, the Potency result in assay [4], in assay [5], in assay [6], in assay [7] and in [8] was “inactive” each time.

The values above are taken from PubChem BioAssay (Tox21).
